Records with an inconclusive call do not appear. Activity calls are given as the source filed them. Calls come from the whole dose curve.
What was measured:
[1] = Primary qHTS for Huh7 cytotoxicity: counterscreen for inhibitors of MERS-S pseudotyped particle cell entry (AID 1479147); conditions: outcome: dose series up to 57.1 µM unless noted
[2] = Primary qHTS for inhibitors of MERS-S pseudo-typed particle cell entry (AID 1479149); conditions: outcome: dose series up to 57.1 µM unless noted; note: nearly all actives have a fitted effect of over 60% in size
[3] = Primary qHTS for Vero E6 cytotoxicity: counterscreen for inhibitors of SARS-S pseudo-typed particle cell entry (AID 1479150)
[4] = Primary qHTS for inhibitors of SARS-S pseudo-typed particle cell entry (AID 1479145); conditions: outcome: dose series up to 57.1 µM unless noted; note: nearly all actives have a fitted effect of over 45% in size

Measured: Potency

CCCCCCC(=O)O[C@H]1CC[C@H]2[C@@H]3CC[C@H]4CC(=O)C=C(C)[C@]4(C)[C@H]3CC[C@]12C
inactive: [1] | [2] | [3]

C[C@]12CC[C@H]3[C@@H](CCC4=C(O)C(=O)CC[C@@H]43)[C@@H]1CC[C@@H]2OC(=O)CCC1CCCC1
inactive: [1] | [2] | [3]

C/C(=C\c1csc(C)n1)[C@@H]1C[C@@H]2O[C@]2(C)CCC[C@H](C)[C@H](O)[C@@H](C)C(=O)C(C)(C)[C@@H](O)CC(=O)O1
inactive: all assays above

CCOC(=O)c1ccccc1C(=O)OCC
inactive: all assays above

CCNC1(c2cccs2)CCCCC1=O (stereo not given)
inactive: all assays above

CCCCC[C@@H](O)C1C(=O)OC(C)[C@H](O)/C=C/C=C/C=C/C=C/C=C(\C)C(O)C(O)C(O)C[C@H](O)C[C@H](O)C[C@H](O)C[C@H](O)C[C@@H]1O (stereo not given in full)
inactive: all assays above

O=[N+]([O-])c1ccccc1
inactive: all assays above

CCC1(C)CC(=O)NC(=O)C1
inactive: [4] inactive [at 114 µM] | [1] inactive [at 114 µM] | [2] | [3]

O=C/C=C/c1ccccc1
inactive: all assays above

NCC(O)c1cccc(O)c1 (stereo not given)
inactive: all assays above

CC(C)CCC(=O)O[C@H]1CC[C@H]2[C@@H]3CCC4=CC(=O)CC[C@]4(C)[C@H]3CC[C@]12C
inactive: all assays above

CCC(=O)O[C@@](Cc1ccccc1)(c1ccccc1)[C@@H](C)CN(C)C
inactive: [1] | [2] | [3]

CC1CCC(C(C)C)C(OC(=O)c2ccccc2N)C1 (stereo not given)
inactive: all assays above

O=C(NCNC(=O)NC1C(=O)NC(=O)N1CO)NC1C(=O)NC(=O)N1CO (stereo not given)
inactive: all assays above

O=C(O)C(Cl)(Cl)Cl
inactive: all assays above

CCOc1ccc2c3c1O[C@H]1[C@@H](O)C=C[C@H]4[C@@H](C2)N(C)CC[C@@]341
inactive: [1] | [2] | [3]

Source: PubChem BioAssay (NCATS)
